From PubChem
Shown are actives, neighbours in structure and some others; about 3.2% of the full set was active somewhere.
MsrA act: bovine methionine sulfoxide reductase A activation | purified bovine MsrA, absorbance read-out | actives 0.3% (n = 360,000) | AID 602163 | activation, % at 10.6 µM; in the data active means activation above about 7.5%;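 further: 0% = vehicle and 100% = reference activator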
MsrA inhibitor: inhibits bovine methionine sulfoxide reductase A; purified bovine MsrA, absorbance read-out; inhibition, % at 15.5 µM; actives 0.75% (n = 360,000); in the data active means inhibition above about 4.5%;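 further: 0% = vehicle wells with enzyme and 100% = reference inhibitor wells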
HGIII-sPLA2 inh: Inhibits HGIII-sPLA2 liposome hydrolysis, primary screen. Q9NZ20. inhibition, % at 12.2 µM. actives 0.56% (n = 370,000). QFRET BODIPY PC-A2 liposome hydrolysis, fluorescence;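 active means inhibition above mean plus 3 SD of compounds lying within the high and low control bounds, cut at about 19% in these data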;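 further: 0% = median of test compound wells and 100% = no enzyme DMSO wells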
Target sequence (Q9NZ20 whole entry, looked up): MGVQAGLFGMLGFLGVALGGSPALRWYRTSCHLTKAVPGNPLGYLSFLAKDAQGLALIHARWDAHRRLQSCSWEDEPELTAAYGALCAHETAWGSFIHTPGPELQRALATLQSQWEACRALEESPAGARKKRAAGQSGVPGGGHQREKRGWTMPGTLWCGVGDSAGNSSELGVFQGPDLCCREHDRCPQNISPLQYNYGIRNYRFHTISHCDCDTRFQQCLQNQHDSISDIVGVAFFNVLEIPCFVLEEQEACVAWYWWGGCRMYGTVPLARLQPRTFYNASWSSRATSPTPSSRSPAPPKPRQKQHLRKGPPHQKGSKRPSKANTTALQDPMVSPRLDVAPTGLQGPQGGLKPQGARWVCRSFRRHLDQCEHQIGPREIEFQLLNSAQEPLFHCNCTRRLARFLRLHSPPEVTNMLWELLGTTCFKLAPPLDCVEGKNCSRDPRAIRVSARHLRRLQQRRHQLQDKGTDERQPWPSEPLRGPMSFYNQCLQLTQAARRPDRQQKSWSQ
PG9 binder: PG9 antibody binding by small molecule; TR-FRET gp120-PG9 antibody binding; inhibition, % at 6.7 µM; actives 0.43% (n = 360,000); AID 624416; in the data active means inhibition above about 8.5%
rCAG RNA binder: molecules binding r(CAG) RNA repeats. actives 1.3% (n = 370,000). inhibition, % at 3 µM. r(CAG) RNA repeat, TO-PRO-1 dye displacement fluorescence;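 active means inhibition above the plate cutoff, the mean of all test compounds on that plate plus 3 SD, cut at about 35% in these data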;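 further: 0% = DMSO alone and 100% = 100 µM mitoxantrone as full dye displacement; higher means more dye released from RNA so lower well fluorescence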
rCAG binder conf: r(CAG) RNA repeat binding, confirmation; shares compounds with rCAG RNA binder; TO-PRO-1 dye displacement fluorescence; inhibition, % at 3 µM; actives 70% (n = 4,300); AID 652065;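 active means inhibition above a per-plate cutoff, the mean inhibition of sample wells plus 3 SD, cut at about 35% in these data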;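 further: loss of TO-PRO-1 fluorescence as compound displaces dye from 1x1 AA loop RNA; 0% = DMSO only wells and 100% = 100 µM mitoxantrone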
dCAG dye counter: DNA CAG dye complex inhibition counter-screen; d(CAG) DNA oligo TO-PRO-1 dye displacement, fluorescence; actives 94% (n = 4,300); inhibition, % at 3 µM; shares compounds with rCAG RNA binder;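 active means inhibition above its plate's cutoff, the mean test-well inhibition plus 3 SD, cut at about 4.8% in these data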;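 further: 0% = DNA dye mix with DMSO and 100% = 100 µM mitoxantrone; hits displace the dye from DNA and so lower well fluorescence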
Numbers without * were called inactive; . = not tested or not shown.

SMILES	MsrA act	MsrA inhibitor	HGIII-sPLA2 inh	PG9 binder	rCAG RNA binder	rCAG binder conf	dCAG dye counter
COc1ccc(C(=O)N/N=C/c2cccc3cccnc23)cc1	1.2	2.5	-11.8	-3.4	1.9	.	.
Cc1ccc(C(=O)Nc2nc(=O)n(C(=O)c3ccccc3Cl)s2)cc1	-7.3	-0.7	-12.8	-0.5	47.8*	63.4*	17.2*
C=CCn1c(=NC(=O)c2cccs2)sc2cccc(OC)c21	-5.3	3.0	2.5	-0.3	13.5	.	.
COc1ccc(Nc2nc(-c3ccccc3O)nc3ccccc23)cc1	-1.6	3.2	-10.6	0.4	37.7*	21.4	6.9*
Cc1nc2c(C(=O)NCCC(C)C)c[nH]n2c(=O)c1Cl	-6.8	0.0	-26.5	-3.0	37.0*	36.2*	8.2*
COC(=O)CCC(=O)N1C2=NC3=C(C(=O)N(Cc4ccc5c(c4)OCO5)C3=O)C3N(C)c4ccccc4[C@]23C[C@H]1CO (stereo not given in full)	.	.	0.9	.	13.5	.	.
O=C(O)CC(NC(=O)C1c2ccccc2Oc2ccccc21)c1ccc(OC2CCCC2)cc1 (stereo not given)	-6.0	-0.1	-33.9	-1.1	50.5*	48.4*	12.1*
COC(=O)c1cccc(CSc2nc(-c3ccccc3)c(C#N)c(=O)[nH]2)c1	-3.5	0.6	-58.8	0.1	75.4*	62.5*	23.1*
COc1ccc(C(=O)/C(C#N)=N/Nc2cccc([N+](=O)[O-])c2)cc1	-3.0	2.2	-9.0	-0.8	44.3*	51.6*	13.1*
Cc1ccc2c(c1)c(Sc1ccccc1)c(CC(=O)O)n2C	-5.1	-1.8	-16.9	-0.4	34.9*	26.3	5.2*
Cc1ccc(S(=O)(=O)N2[C@@H](c3ccc(Br)cc3)C(C(=O)O)=CC[C@H]2c2cccc(C)c2)cc1	-3.6	0.1	-0.7	-0.4	4.9	.	.
COc1ccc(-c2csc(NC(=S)NC(=O)/C=C/c3ccco3)n2)cc1Br	-7.9	-0.7	3.6	0.9	66.8*	33.5	16.3*
C#CCNC(=O)C[C@@H]1C[C@@](CCC(=O)OCC)(C(=O)OCC)C2=CCCCN2C1=O	.	.	8.3	.	2.1	.	.
CC(C)OP(=O)(O)C(C)NC(=O)OCc1ccccc1 (stereo not given)	.	.	2.1	.	-0.3	.	.
CCCCc1c(-c2ccccc2OC)ncn1Cc1ccc(C)cc1	.	0.2	-11.3	-0.5	-1.7	.	.
CCC(Sc1nc2ccsc2c(=O)n1Cc1ccc(C(=O)O)cc1)C(=O)Nc1ccc(C)c(Cl)c1 (stereo not given)	-1.4	-0.8	-27.8	1.9	74.0*	79.5*	48.7*
CCOc1ccc(NC(=O)CSc2nnc(-c3ccco3)n2C)cc1	0.3	-0.5	-5.2	-0.1	-1.8	.	.
C=CCSc1nc(-c2ccccc2)c(C#N)c(=O)[nH]1	-1.1	-0.2	-25.6	8.4	12.7	.	.
C=CCn1c(SCc2ccc(Br)cc2F)nc2cc(C(=O)O)ccc2c1=O	-0.4	3.5	-34.5	1.1	56.7*	60.5*	21.9*
Cc1cccc(NC(=O)CN2C(=O)N/C(=C\c3ccccc3OCc3ccc(C(=O)O)cc3)C2=O)c1	-6.5	3.0	-49.6	-0.8	60.8*	67.1*	31.2*
COC(=O)[C@H](CC(C)C)N1Cc2nnn(Cc3ccc(C)cc3)c2-c2cc(F)ccc2S1(=O)=O	.	.	-3.1	.	0.9	.	.
Cc1ccc(S(=O)(=O)N2[C@@H](c3ccc(C(C)(C)C)cc3)C(C(=O)O)=CC[C@H]2c2ccc(Cl)c(Cl)c2)cc1	-2.5	0.3	-22.8	0.1	68.4*	49.3*	23.9*
COc1ccc(/C=C/C=C2\NC(=S)NC2=O)cc1	-9.4	1.2	2.5	-6.9	10.2	.	.
CCOc1ccc(NC(=O)Nc2cc(-c3ccccc3)sc2C(=O)OC)cc1	-6.7	-0.1	1.0	-2.4	2.8	.	.
O=C(O)c1ccc(N/N=C/c2ccc(-c3ccc(Br)cc3)o2)cc1	-4.4	3.0	-28.6	-4.2	48.7*	49.4*	14.0*
N/C(=N\C(=S)Nc1ccccc1)c1ccccc1	0.4	-0.4	1.9	1.1	-1.5	.	.
Cc1ccnc(NS(=O)(=O)c2ccc(NC(=O)c3cc(-c4ccccc4)nc4ccccc34)cc2)n1	0.3	0.8	-28.5	-1.1	45.3*	55.8*	15.9*
COc1ccc(NC(=O)/C(C#N)=C/c2cccnc2)c(OC)c1	-6.6	-1.1	-4.2	-1.9	4.1	.	.
